In PubChem BioAssay (EPA / NIEHS):
Inconclusive results are not listed. Active and inactive are the calls of the source. How the source made its calls, unless noted: active means hit-call score of the fitted dose curve at least 0.9, where 1 is the maximum; inconclusive means response in the unintended direction; inactive means score below 0.9.

What was measured:
[1] = read-out: Thyroid Hormone Responsive (THRSP), THRSP (gene 7069); assay: LTEA_HepaRG_THRSP: Life Technologies and Expression Analysis (LTEA) Assay for Thyroid Hormone Responsive (THRSP) using HepaRG (AID 2283536; active means hit-call score of the fitted dose curve at least 0.9, where 1 is the maximum; inactive means score below 0.9); details: mRNA level, 48 h; actives raise or lower the signal
Outline: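 qRT-PCR read-out (Fluidigm TaqMan), housekeeping-normalized (ACTB/GAPDH/POLR2A). HepaRG, 48 h chemical exposure, 8-pt half-log series from 100 uM in 0.5% DMSO, duplicates. Bidirectional curve fit vs 0.5% DMSO baseline.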

[2] = read-out: Cellular tumor antigen p53 (Homo sapiens) (UniProt P04637); assay: LTEA_HepaRG_TP53: Life Technologies and Expression Analysis (LTEA) Assay for Tumor Protein P53 (TP53) using HepaRG (AID 2283537; active means hit-call score of the fitted dose curve at least 0.9, where 1 is the maximum; inactive means score below 0.9); details: mRNA level, 48 h; actives raise or lower the signal
Outline: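 Gain or loss of TP53 mRNA signal is scored relative to 0.5% DMSO after 48 h chemical treatment of HepaRG liver cells, tested in duplicate at eight half-log concentrations up to 100 uM.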

[3] = read-out: UDP glucuronosyltransferase (UGT1A1), UGT1A1 (gene 54658); assay: LTEA_HepaRG_UGT1A1: Life Technologies and Expression Analysis (LTEA) Assay for UDP glucuronosyltransferase (UGT1A1) using HepaRG (AID 2283538; active means hit-call score of the fitted dose curve at least 0.9, where 1 is the maximum; inactive means score below 0.9); details: mRNA level, 48 h; actives raise or lower the signal
Outline: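 UGT1A1 transcript level, measured by qRT-PCR with three housekeeping genes for normalization, after 48 h treatment of human HepaRG cells (0.5% DMSO, duplicates, up to 100 uM, half-log steps, 8 points). Curves fit both directions against DMSO baseline.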

[4] = read-out: UDP glucuronosyltransferase (UGT1A6), UGT1A6 (gene 54578); assay: LTEA_HepaRG_UGT1A6: Life Technologies and Expression Analysis (LTEA) Assay for UDP glucuronosyltransferase (UGT1A6) using HepaRG (AID 2283539; active means hit-call score of the fitted dose curve at least 0.9, where 1 is the maximum; inactive means score below 0.9); details: mRNA level, 48 h; actives raise or lower the signal
Outline: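 Expression was quantified by TaqMan qRT-PCR on Fluidigm arrays with ACTB/GAPDH/POLR2A normalization and bidirectional fitting against 0.5% DMSO. HepaRG cells (~100,000/well) were treated in duplicate for 48 h at eight half-log concentrations up to 100 uM in serum-free induction medium.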

[5] = read-out: X-box binding protein 1 (XBP1), XBP1 (gene 7494); assay: LTEA_HepaRG_XBP1: Life Technologies and Expression Analysis (LTEA) Assay for X-box binding protein 1 (XBP1) using HepaRG (AID 2283540; active means hit-call score of the fitted dose curve at least 0.9, where 1 is the maximum; inactive means score below 0.9); details: mRNA level, 48 h; actives raise or lower the signal
Outline: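 XBP1 transcript by qRT-PCR (housekeeping-normalized: ACTB, GAPDH, POLR2A) after 48 h chemical treatment of HepaRG cells, 8-point half-log series topping at 100 uM, vehicle 0.5% DMSO. Gain and loss of signal fitted relative to DMSO.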

[6] = LTEA_HepaRG_LDH_cytotoxicity: Cytotoxicity Assessment in the Life Technologies and Expression Analysis (LTEA) Assay (AID 2283563)
Outline: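 LDH release into culture medium read after 48 h chemical treatment of HepaRG cells. Duplicate wells, eight-point half-log series topping at 100 uM, 0.5% DMSO vehicle and baseline.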

[7] = TOX21_p53_BLA_p2_viability: Viability Assessment in the Tox21 HCT-116 p53 Agonism Beta-lactamase Assay, Phase 2 (AID 2283591);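 further: compound exposure lasted 16 h at 37 °C; actives lower the ATP signal meaning cytotoxicity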
Outline: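 HCT116 p53-bla cells, 4000/well, dosed after 5 h plating (217-fold dilution of DMSO stocks) and incubated 16 h at 37C. Viability taken as cellular ATP by CellTiter-Glo luminescence after 30 min RT; signal loss marks cytotoxicity.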

[8] = target: Cellular tumor antigen p53 (Homo sapiens) (UniProt P04637); assay: TOX21_p53_BLA_p3_ratio: Tox21 HCT-116 p53 Agonism Beta-lactamase Assay, Ratio, Phase 3 (AID 2283596)
Sequence of Cellular tumor antigen p53 (Homo sapiens) (P04637 whole entry, looked up): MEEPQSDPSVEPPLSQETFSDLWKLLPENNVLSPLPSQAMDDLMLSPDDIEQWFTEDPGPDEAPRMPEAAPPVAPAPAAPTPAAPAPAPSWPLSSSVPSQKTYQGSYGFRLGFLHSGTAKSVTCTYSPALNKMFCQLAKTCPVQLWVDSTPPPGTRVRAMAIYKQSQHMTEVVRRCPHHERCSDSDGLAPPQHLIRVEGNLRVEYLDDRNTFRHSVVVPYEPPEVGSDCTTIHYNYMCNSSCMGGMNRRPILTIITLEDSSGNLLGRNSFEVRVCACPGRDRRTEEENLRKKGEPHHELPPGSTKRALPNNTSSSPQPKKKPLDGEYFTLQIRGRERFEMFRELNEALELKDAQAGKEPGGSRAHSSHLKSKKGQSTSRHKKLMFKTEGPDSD
Outline: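 Cells were seeded at 4000/well, rested 5 h at 37C, then dosed with DMSO compound solutions (217-fold dilution) for 16 h. CCF4-AM substrate was loaded for 2 h at room temperature, and the 460/530 nm emission ratio was fitted for gain of signal versus DMSO.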

[9] = TOX21_p53_BLA_p4_viability: Viability Assessment in the Tox21 HCT-116 p53 Agonism Beta-lactamase Assay, Phase 4 (AID 2283597);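 further: hits lower the luminescence signal meaning cytotoxicity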
Outline: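 Cytotoxicity as reduced cellular ATP (CellTiter-Glo luminescence, 30 min room temperature), measured in the same wells following the CCF4 FRET p53 reading. Human HCT-116 cells received compounds in DMSO (217-fold dilution) for 16 h.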

[10] = TOX21_p53_BLA_p5_viability: Viability Assessment in the Tox21 HCT-116 p53 Agonism Beta-lactamase Assay, Phase 5 (AID 2283600)
Outline: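 Viability came from CellTiter-Glo ATP luminescence, read after 30 min at room temperature. Before this, HCT-116 p53-bla cells (4000/well) had 16 hours of compound exposure at 37C, with DMSO stocks diluted 217-fold on transfer.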

[11] = target: Cellular tumor antigen p53 (Homo sapiens) (UniProt P04637); assay: TOX21_p53_BLA_p4_ratio: Tox21 HCT-116 p53 Agonism Beta-lactamase Assay, Ratio, Phase 4 (AID 2283601)
Outline: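 HCT-116 p53 beta-lactamase reporter cells (4000/well) preincubated 5 h, then compound (217-fold dilution of DMSO stock) for 16 h at 37C. CCF4-AM substrate added 2 h at room temperature; 460/530 nm emission ratio fitted upward versus DMSO.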

[12] = Tanguay_ZF_120hpf_MORT_legacy: (Legacy) Oregon State University Tanguay Lab 120 Hour Post-fertilization zebrafish Assay for Mortality (AID 2283633);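 on AC50: fitted as increase in binary mortality versus DMSO negative control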
Outline: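 Static waterborne exposure from 6 to 120 hpf at 28C of single dechorionated wild-type (5D) embryos per well, 0.64% DMSO final. Death recorded present/absent by brightfield at 24 and 120 hpf.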

[13] = Tanguay_ZF_120hpf_YSE_legacy: (Legacy) Oregon State University Tanguay Lab 120 Hour Post-fertilization zebrafish Assay for Yolk Sac Edema (AID 2283634);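 on AC50: actives raise the incidence of yolk sac edema above the DMSO baseline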
Outline: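 Presence or absence of yolk sac edema was recorded at 120 hpf in surviving larvae. These were wild-type Tropical 5D embryos, chorion removed at 4 hpf, held in static exposure at 28C from 6 hpf with 0.64% DMSO vehicle.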

[14] = Tanguay_ZF_120hpf_AXIS_legacy: (Legacy) Oregon State University Tanguay Lab 120 Hour Post-fertilization zebrafish Assay for Body Axis Malformation (AID 2283635);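 on AC50: potency for an increased fraction of larvae scored with body axis malformation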
Outline: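 Binary scoring of axis defects at 120 hpf under brightfield, fitted positive versus DMSO. Tropical 5D embryos, chorion removed by pronase at 4 hpf, were singly exposed in sealed, dark plates at 28C from 6 hpf; DMSO 0.64% final.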

[15] = Tanguay_ZF_120hpf_EYE_legacy: (Legacy) Oregon State University Tanguay Lab 120 Hour Post-fertilization zebrafish Assay for Eye Malformation (AID 2283636);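 further: binary presence or absence of eye malformation scored by brightfield in 120 hpf larvae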
Outline: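 5D wild-type embryos, pronase-dechorionated at 4 hpf; static exposure 6–120 hpf, 28C, dark; DMSO 0.64% final; 5uM trimethyltin chloride positive control. Binary eye-defect scoring at 120 hpf; dead embryos not scored.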

[16] = TOX21_p53_BLA_p3_viability: Viability Assessment in the Tox21 HCT-116 p53 Agonism Beta-lactamase Assay, Phase 3 (AID 2283593);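 further: cells exposed to compound for 16 h before reading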
Outline: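 HCT116 cells, 4000/well, dosed 5 h after plating by pin transfer (217-fold dilution from DMSO stock) and incubated 16 h at 37C, 5% CO2. Viability read as ATP luminescence with CellTiter-Glo after 30 min at room temperature.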

[17] = Tanguay_ZF_120hpf_SNOU_legacy: (Legacy) Oregon State University Tanguay Lab 120 Hour Post-fertilization zebrafish Assay for Snout Malformation (AID 2283637)
Outline: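 Binary brightfield scoring of snout malformation at 120 hpf. Dechorionated 5D wild-type embryos, one per well, static exposure from 6 hpf at 28C, sealed and dark; final DMSO 0.64% (vol/vol), DMSO as baseline; 5uM trimethyltin chloride positive control.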

[18] = Tanguay_ZF_120hpf_JAW_legacy: (Legacy) Oregon State University Tanguay Lab 120 Hour Post-fertilization zebrafish Assay for Jaw Malformation (AID 2283638)
Outline: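 Binary jaw-malformation call at 120 hpf by brightfield microscopy. Embryos (Tropical 5D strain, chorion removed at 4 hpf) were dosed statically at 6 hpf, one per well, at 28C with 0.64% DMSO. Embryos that died were not scored.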

[19] = ATG_XTT_Cytotoxicity: Cytotoxicity Assessment in the Attagene TRANS-FACTORIAL HepG2 Assay (AID 2283584)
Outline: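 Viability endpoint from XTT after 24 h chemical exposure of reporter-transfected human HepG2 liver cells; signal loss fitted relative to DMSO negative control.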

Measured: AC50

CCCCCCC(C)OC(=O)COc1nc(F)c(Cl)c(N)c1Cl (stereo unspecified)
active: [7] 70.8 µM | [9] 76.9 µM | [11] 87.2 µM
not listed: [16] | [17] | [18] | [19]
inactive: all other assays above

CCCOC(=O)c1ccc(C(=O)OCCC)nc1
active: [12] 5.38 µM | [13] 1.17 µM | [14] 0.968 µM
not listed: [10] | [19]
inactive: all other assays above

CCCN(CCC)c1c([N+](=O)[O-])cc(C(F)(F)F)c(N)c1[N+](=O)[O-]
inactive: [2] | [4] | [6] | [12] | [13] | [14] | [17] | [18]
active: [1] 22.5 µM | [3] 6.48 µM | [5] 28.9 µM | [7] 23.1 µM | [16] 44.7 µM | [8] 81.1 µM | [9] 20.7 µM | [10] 21.4 µM | [11] 44.2 µM

COC(=O)CSc1cc(N=c2sc(=O)n3n2CCCC3)c(F)cc1Cl
active: [3] 41.4 µM
not listed: [8] | [11] | [14] | [19]
inactive: all other assays above

CCCCCOC(=O)COc1cc(N2C(=O)C3=C(CCCC3)C2=O)c(F)cc1Cl
not listed: [2] | [7] | [8] | [9] | [10] | [11] | [16] | [19]
inactive: all other assays above

CCOC(=O)C(C)Oc1ccc(Oc2nc3ccc(Cl)cc3o2)cc1 (stereo unspecified)
not listed: [8] | [9] | [11] | [19]
inactive: all other assays above

COc1nc(C)nc(NC(=O)NS(=O)(=O)c2ccccc2OCCCl)n1
inactive: [19] | [7] | [8] | [9] | [11]

CCCN(CCC)C(=O)SCC
not listed: [7] | [15] | [19]
inactive: all other assays above
